High-throughput results as filed in PubChem BioAssay.
The entries come from a sample that favours hits as a whole.
ClpP mod: qHTS Assay for Activators of ClpP; ATP-dependent Clp protease proteolytic subunit (Bacillus subtilis (strain 168)), P80244; purified B. subtilis ClpP, FRET peptide cleavage, 20 min; Potency, µM (titrated, usually from 57.5 µM), without a hit: at the top dose activity change, negative = active; 340,000 tested, 1.9% active; AID 651965, 2013; active means well fitted falling curve with a large enough effect; inconclusive means small, poorly fitted or top-dose-only effect; inactive means no such curve, though single readings can be large or run the other way; further: potency means the concentration at half of the fitted maximal effect; the source files actives as falling curves though it sought activators and does not explain the sign; nearly all actives have a fitted effect of over 65% in size
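Purified B. subtilis ClpP, 10 microg/mL final in Tris/HCl pH8 with KCl, BSA, glycerol and Tween-20, cleaved an Abz/nitrotyrosine-quenched decapeptide. Fluorescence (ex 320, em 430) was read at 0 and 20 min at room temperature. Delta was normalized to 5.8 microM ADEP and DMSO/no-enzyme controls.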
Mito fusion act: qHTS Assay for Small Molecule Inhibitors of Mitochondrial Division or Activators of Mitochondrial Fusion; S. cerevisiae fusion-defective mutant growth rescue, CellTiterGlo 48 h; Potency, µM (titrated, usually from 46.1 µM), without a hit: at the highest dose growth rescue (activation), usual class: activators; 320,000 tested, 0.23% active; AID 485298, 2010; further: potency means the concentration at half of the fitted maximal effect; % of control where 0% means no effect; nearly all actives have a fitted effect of over 45% in size
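Temperature-sensitive fusion-defective S. cerevisiae (e.g. fzo1-1, mgm1-5) were grown with compound in YPEG medium (3% ethanol, 3% glycerol) for 48 hours at 37C. Growth rescue was measured as viability by CellTiterGlo luminescence after 10 minutes at ambient.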
mIDH1 inhibitor: qHTS for Inhibitors of mutant isocitrate dehydrogenase 1 (IDH1): qHTS | 390,000 tested, 0.093% active | IDH1-R132H enzyme, NADPH consumption, diaphorase/resazurin fluorescence | Isocitrate dehydrogenase [NADP] cytoplasmic (Homo sapiens), O75874 | AID 602179, 2012 | Potency, µM (doses to about 76.6 µM), for the others: top-dose activity change, negative = inhibition, most hits filed as inhibitors; further: potency means the concentration at half of the fitted maximal effect; on the % scale 0 is the no-effect control and ±100 the full control effect; nearly all actives have a fitted effect of over 65% in size
Target sequence (O75874 whole entry R132H, stated change not applied): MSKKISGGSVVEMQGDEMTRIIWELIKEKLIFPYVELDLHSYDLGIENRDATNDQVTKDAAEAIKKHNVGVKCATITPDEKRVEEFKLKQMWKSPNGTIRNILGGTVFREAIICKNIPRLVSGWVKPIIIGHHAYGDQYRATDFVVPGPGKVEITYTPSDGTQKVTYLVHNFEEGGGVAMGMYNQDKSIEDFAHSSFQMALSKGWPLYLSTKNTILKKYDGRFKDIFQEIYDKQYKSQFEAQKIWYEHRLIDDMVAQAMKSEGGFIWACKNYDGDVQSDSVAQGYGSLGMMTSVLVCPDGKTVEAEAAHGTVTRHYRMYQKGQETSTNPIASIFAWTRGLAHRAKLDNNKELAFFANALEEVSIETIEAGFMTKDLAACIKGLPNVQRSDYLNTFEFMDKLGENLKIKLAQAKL
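IDH1-R132H (0.5 ug/mL) preincubated 30 min with compound, then NADPH (0.016 mM) and alpha-KG (2 mM) added; 80 min at RT, pH 7.5. Remaining NADPH coupled via diaphorase/resazurin to fluorescence (540/590 nm); concentration-response curves normalized to no-enzyme control.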
RGS4 inh: Inhibitors of Regulator of G Protein Signaling (RGS) 4: qHTS; Regulator of G-protein signaling 4 (Homo sapiens), P49798; Transcreener GDP fluorescence polarization, RGS4-accelerated GTP hydrolysis; Potency, µM (series often up to 114 µM), for the others: at the highest dose activity change, negative = inhibition, usual class: inhibitors; 390,000 tested, 0.039% active; further: potency means the concentration at half of the fitted maximal effect; on the % scale 0 is the no-effect control and ±100 the full control effect; nearly all actives have a fitted effect of over 75% in size
Target sequence (P49798 whole entry, looked up): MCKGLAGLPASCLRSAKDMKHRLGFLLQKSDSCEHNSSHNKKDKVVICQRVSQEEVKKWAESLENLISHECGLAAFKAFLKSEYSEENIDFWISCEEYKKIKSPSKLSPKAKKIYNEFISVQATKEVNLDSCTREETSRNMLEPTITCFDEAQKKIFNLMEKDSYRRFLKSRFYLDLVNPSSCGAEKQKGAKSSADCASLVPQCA
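MLSMR compounds (23 nl, pin-transferred) preincubated 10 min at room temperature with a 500nM (2x) first reagent, then RGS4 at 900nM (2x) plus Transcreener GDP mix added; fluorescence polarization (620/688 nm) read before and after 90 min at 30 °C.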
ASM inhibitor: Inhibitors of Secretory Acid Sphingomyelinase (S-ASM): qHTS | 340,000 tested, 0.006% active | Potency, µM (top dose mostly 57.5 µM), for inactives: at the top dose activity change, negative = inhibition, most hits filed as inhibitors | Sphingomyelin phosphodiesterase (Homo sapiens), P17405 | placental ASM, HMU-PC fluorogenic substrate, 60 min; further: potency means the concentration at half of the fitted maximal effect
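Fluorogenic HMU-PC substrate (9 uM final) is turned over by placental ASM in 60 min at 37 C after a 10 min compound preincubation. Reaction ended by alkaline stop (pH 10), with fluorescence read at 386/447 nm.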
LDHA block: qHTS assay for inhibitors of human lactate dehydrogenase; L-lactate dehydrogenase A chain (Homo sapiens), P00338; 480,000 tested, 0.15% active; purified LDHA, NADH/diaphorase-resazurin fluorescence; active compounds read low; activity change, % (values are at about 110 or 230 µM); in the data active means activity change below about -30%; inconclusive means mostly about -25% to -30%;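 further: plate controls were DMSO wells for no effect and wells without enzyme for full effect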
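Remaining NADH was detected by diaphorase (0.133 mg/mL) converting 37 µM resazurin to fluorescent resorufin, read at 0 and 20 minutes. The preceding 5-minute room-temperature reaction used 2 nM LDHA, 0.2 mM sodium pyruvate and 0.06 mM NADH at pH 7.4.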
Starred values were filed as active, the others as inactive; i = inactive; ? = inconclusive; . = not tested or not shown; [ ] = another dose, or the depositor's remark. Unless noted, the call rests on the fitted dose curve; in most records, active means well fitted curve in the direction sought with a large enough effect; inconclusive means small, poorly fitted or top-dose-only effect, or another doubt; inactive means no such curve, though single readings can be large; an effect the other way counts as inactive or inconclusive.

SMILES	ClpP mod	Mito fusion act	mIDH1 inhibitor	RGS4 inh	ASM inhibitor	LDHA block
O=C(CCl)N1CCN2C(=O)c3ccccc3C12c1ccc(Cl)cc1 (stereo not drawn)	.	1%	-26%	5%	-1%	-2
O=C(NCCNCc1c[nH]c2ccccc12)c1ccccc1F	.	.	.	.	.	-7
CCc1ccc(C(=O)N(Cc2ccco2)C2CC2)o1	.	.	.	.	.	-2
CC1Sc2ccc(C(=O)OCC(N)=O)cc2NC1=O (stereo not drawn)	.	.	.	.	.	9
Cc1c(C(=O)NCC(c2ccsc2)N(C)C)oc2ccc(Br)cc12 (stereo not drawn)	.	.	.	.	.	-1
CC(=O)N(CC1CCCO1)c1nnc(-c2ccccn2)s1 (stereo not drawn)	16µM*	-5%	0%	8%	3%	0
COc1ccc(CC(=O)Nc2c(NCC3CCCCC3)c3ccccc3oc2=O)cc1	.	.	.	.	.	5
Cc1cccc(-n2ncc3c(N4CCCc5ccccc54)ncnc32)c1	32µM*	18%	-5%	-3%	-9%	-7
CCCCCC(C(=O)O)C(C)CC(=O)NC1CCCCC1 (stereo not drawn)	13µM*	-7%	6%	1%	0%	-8
Cc1nnc(NC(=O)c2cc(-c3ccco3)nc3ccccc23)s1	.	9%	.	.	.	.
CCOc1ccc2[nH]c(=O)c(CN(CCO)C(=O)c3ccc(Br)cc3)cc2c1	32µM*	2%	1%	9%	25%	-5
Clc1ccc(/C=N/Nc2ncnc3ccccc23)cc1Cl	28µM*	-3%	-4%	-52%	-27%	3
Cc1oncc1-c1cn2ccccc2n1	25µM*	-2%	13%	-31%	0%	-3
Cc1cccc(Cn2c(SCc3ccccc3)nc3c2c(=O)n(C)c(=O)n3C)c1	.	.	.	.	.	3
CCOC(=O)c1c(NC(=O)c2ccoc2C)sc2c1CCC2	35µM*	5%	8%	-6%	9%	-1
Cc1cc(C)cc(NC(=O)Cn2c(-c3ccccc3Cl)nc3ccccc32)c1	28µM*	-4%	-13%	-3%	0%	-3
O=C(Nc1cccnc1)c1cc(-c2ccncc2)nc2ccccc12	.	.	.	.	.	-18
O=C(COc1ccc(-c2ccccc2)cc1)NNC(=O)Nc1ccc(F)cc1F	32µM*	-1%	2%	-8%	-1%	-3
COc1ccc(CCNC(=O)c2ccc(Cn3c(=O)c4ccccc4n(Cc4cccc(Cl)c4)c3=O)cc2)cc1OC	?	.	0%	-43%	.	-11
N#CC(C(N)=O)=C1CCCCC1	.	-2%	18%	-12%	6%	-4
CCCCCCCCCc1ccc(-c2ccc(CCCCCCC)cc2)nc1	.	.	.	.	.	3
Cc1cccc(CNC(=O)c2ccccc2N)c1	8.9µM*	0%	2%	-10%	3%	1
Cc1ccc(CSCC(=O)Nc2ccc(N3CCOCC3)cc2N2CCOCC2)cc1	35µM*	5%	2%	-5%	0%	6
CCCCS(=O)(=O)CC(=O)O	.	.	.	.	.	-8
O=C1CC(C(=O)Nc2ccc(O)c(C(=O)O)c2)C(c2ccccc2)O1 (stereo not drawn)	25µM*	2%	0%	-3%	0%	4
SMILES	ClpP mod	Mito fusion act	mIDH1 inhibitor	RGS4 inh	ASM inhibitor	LDHA block
O=C(Nc1ccccc1C(=O)Nc1ccccn1)c1ccc([N+](=O)[O-])cc1	32µM*	1%	3%	-10%	2%	-2
CCOC(=O)C1=CN(C)C=C(C(=O)OCC)C1c1ccsc1	8.9µM*	24%	4%	7%	i	0
COCCOC(=O)c1cc(C(=O)c2cc(F)ccc2O)coc1=N	16µM*	0%	-4%	-18%	448%	0
CCC(=O)Nc1cc2nn(-c3ccc(C)cc3)nc2cc1C	5%	13%	6%	-19%	2%	2
COc1ccc(C(=O)COC(=O)Cc2coc3ccc4ccccc4c23)cc1OC	.	.	.	.	.	12
COc1ccc(-n2cnc3c(sc4nccc(N(C)C)c43)c2=O)cc1	14µM*	1%	-1%	-35%	25%	1
O=C(NCc1cccc(Br)c1)C1CCN(CC(F)(F)F)CC1	.	.	.	.	.	3
CCN(CC)CCNC(=O)c1nc(-c2cccc3[nH]ccc23)no1	.	.	.	.	.	0
CN(C)c1ccc(C=c2c3ccccc3n3c2c2ccccc2[n+]3C)cc1	-12%	.	46µM*	?	92%	28
CCN(CC)CCNC(=O)c1cn(CCOC)c(=O)c2c1c1ccccc1n2C	4%	-5%	-5%	11%	14%	0
COC(=O)c1cc(OC)c(OC)cc1NC(=O)CCCCCN1C(=O)CCC1=O	28µM*	-1%	-2%	-28%[11.4 µM]	2%	4
Cc1cc(C)cc(Oc2coc3c(CN(C)C)c(O)ccc3c2=O)c1	0%	3%	1%	-13%	348%	-3
COC(=O)C1=CN(C(C)C)C=C(C(=O)OC)C1c1ccsc1	.	.	.	.	.	2
COc1ccc(C)cc1NC(=O)C(OC(=O)c1cnc(C)cn1)c1ccccc1 (stereo not drawn)	3%	2%	5%	5%	-3%	-8
CCOC(=O)N/N=C/c1ccc(OCCSc2ccc(Cl)cc2)c(OCC)c1	1%	35µM*	2%	5%	-3%	-1
Cc1cc(C(=O)N2CCN(S(=O)(=O)c3c(F)cccc3F)CC2)c(C)n1Cc1cccs1	.	.	.	.	.	-1
O=C(c1cccc(S(=O)(=O)N2CCCCC2)c1)N1CCN(c2ccccc2)CC1	-1%	4%	0%	6%	0%	-7
CN1CCc2c(sc3c2C(=O)NC(c2cn(Cc4ccccc4)c4ccccc24)N3)C1 (stereo not drawn)	16µM*	-5%	1%	-43%	351%	3
COc1ccc2c(C)c(CC(=O)Nc3cccc(C(C)=O)c3)c(=O)oc2c1OC	.	.	.	.	.	-3
Cc1cc(C)c(C#N)c(N2CCOCC2)n1	25µM*	-1%	-2%	11%	4%	-5
CCCCn1c(-c2ccc(Cl)cc2)nc2c(=O)n(C)c(=O)[nH]c21	11µM*	0%	2%	-53%	13%	-3
